Results reported in PubChem BioAssay (EPA / NIEHS).
Records with an inconclusive call do not appear. Calls of active or inactive are those of the source. The calls were made as follows, unless noted: active = hit-call score of the fitted dose curve at least 0.9, where 1 is the maximum; inconclusive = response in the unintended direction; inactive = score below 0.9.

How the values were obtained:
[1] = TOX21_p53_BLA_p2_viability: Viability Assessment in the Tox21 HCT-116 p53 Agonism Beta-lactamase Assay, Phase 2 (AID 2283591);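 also: actives lower the ATP signal meaning cytotoxicity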
How it was run: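 HCT-116 p53-bla cells (4000/well) rested 5 h at 37C, then received compounds in DMSO (217-fold dilution) for 16 h at 37C, 5% CO2. After the CCF4 read, CellTiter-Glo was added; ATP luminescence was read after 30 min at room temperature.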

[2] = target: Cellular tumor antigen p53 (Homo sapiens) (UniProt P04637); test: TOX21_p53_BLA_p2_ratio: Tox21 HCT-116 p53 Agonism Beta-lactamase Assay, Ratio, Phase 2 (AID 2283592)
Cellular tumor antigen p53 (Homo sapiens), sequence (P04637 whole entry, looked up): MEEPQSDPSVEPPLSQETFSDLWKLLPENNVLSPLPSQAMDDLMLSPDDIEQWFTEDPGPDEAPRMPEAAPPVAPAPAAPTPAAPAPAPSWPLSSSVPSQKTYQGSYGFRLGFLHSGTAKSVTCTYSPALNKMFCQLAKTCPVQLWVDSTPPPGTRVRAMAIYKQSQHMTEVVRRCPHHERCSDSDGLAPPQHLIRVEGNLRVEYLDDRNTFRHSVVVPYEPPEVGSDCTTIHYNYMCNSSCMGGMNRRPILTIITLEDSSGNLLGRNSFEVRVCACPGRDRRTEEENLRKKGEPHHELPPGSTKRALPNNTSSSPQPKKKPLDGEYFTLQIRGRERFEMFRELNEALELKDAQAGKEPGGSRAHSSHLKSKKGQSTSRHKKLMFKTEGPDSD
How it was run: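 Read-out is the blue/green (460/530 nm, 405 nm excitation) ratio after 2 h CCF4-AM loading, fitted as gain versus DMSO. Compounds, pinned at 217-fold dilution from DMSO stocks, stayed 16 h on HCT-116 beta-lactamase reporter cells seeded 5 h earlier.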

[3] = TOX21_p53_BLA_p3_viability: Viability Assessment in the Tox21 HCT-116 p53 Agonism Beta-lactamase Assay, Phase 3 (AID 2283593);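 also: cells exposed to compound for 16 h before reading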
How it was run: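 HCT-116 cells (4000/well) rested 5 h at 37C, then got DMSO compounds by pin tool (217-fold dilution) for 16 h at 37C, 5% CO2. After the bla read, CellTiter-Glo was added and luminescence read at 30 min, room temperature.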

[4] = target: Cellular tumor antigen p53 (Homo sapiens) (UniProt P04637); test: TOX21_p53_BLA_p3_ratio: Tox21 HCT-116 p53 Agonism Beta-lactamase Assay, Ratio, Phase 3 (AID 2283596)
How it was run: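 Cells were seeded at 4000/well, rested 5 h at 37C, then dosed with DMSO compound solutions (217-fold dilution) for 16 h. CCF4-AM substrate was loaded for 2 h at room temperature, and the 460/530 nm emission ratio was fitted for gain of signal versus DMSO.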

[5] = target: Cellular tumor antigen p53 (Homo sapiens) (UniProt P04637); test: TOX21_p53_BLA_p5_ratio: Tox21 HCT-116 p53 Agonism Beta-lactamase Assay, Ratio, Phase 5 (AID 2283599)
How it was run: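 HCT-116 cells carrying a p53-inducible beta-lactamase reporter were seeded at 4000 cells/well and dosed after 5 h with compound in DMSO (217-fold dilution). After 16 h at 37C, CCF4-AM substrate was added for 2 h, and the 460/530 nm emission ratio was scored as gain-of-signal versus DMSO.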

[6] = TOX21_p53_BLA_p5_viability: Viability Assessment in the Tox21 HCT-116 p53 Agonism Beta-lactamase Assay, Phase 5 (AID 2283600)
How it was run: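 Viability came from CellTiter-Glo ATP luminescence, read after 30 min at room temperature. Before this, HCT-116 p53-bla cells (4000/well) had 16 hours of compound exposure at 37C, with DMSO stocks diluted 217-fold on transfer.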

[7] = TOX21_p53_BLA_p4_viability: Viability Assessment in the Tox21 HCT-116 p53 Agonism Beta-lactamase Assay, Phase 4 (AID 2283597);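 also: hits lower the luminescence signal meaning cytotoxicity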
How it was run: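 Cytotoxicity as reduced cellular ATP (CellTiter-Glo luminescence, 30 min room temperature), measured in the same wells following the CCF4 FRET p53 reading. Human HCT-116 cells received compounds in DMSO (217-fold dilution) for 16 h.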

[8] = target: Cellular tumor antigen p53 (Homo sapiens) (UniProt P04637); test: TOX21_p53_BLA_p4_ratio: Tox21 HCT-116 p53 Agonism Beta-lactamase Assay, Ratio, Phase 4 (AID 2283601)
How it was run: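 HCT116 cells carrying an inducible beta-lactamase reporter were plated at 4000 cells/well, rested 5 h, then exposed to compounds in DMSO (217-fold dilution) for 16 h at 37C. CCF4-AM substrate was loaded 2 h at room temperature; 460/530 nm emission ratio scored gain-of-signal versus DMSO.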

PGR (gene 5241) [9] = target: PGR (gene 5241) (UniProt P06401); test: TOX21_PR_BLA_Followup_Antagonist_ratio: Tox21 HEK293 Progesterone Receptor (PR) Antagonism Beta-lactamase Follow-Up Assay, Ratio (AID 2283934);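 also: PR-UAS-bla HEK293T cells stimulated with 1 nM R5020 agonist for 16 hr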
PGR (gene 5241), sequence (P06401 whole entry, looked up): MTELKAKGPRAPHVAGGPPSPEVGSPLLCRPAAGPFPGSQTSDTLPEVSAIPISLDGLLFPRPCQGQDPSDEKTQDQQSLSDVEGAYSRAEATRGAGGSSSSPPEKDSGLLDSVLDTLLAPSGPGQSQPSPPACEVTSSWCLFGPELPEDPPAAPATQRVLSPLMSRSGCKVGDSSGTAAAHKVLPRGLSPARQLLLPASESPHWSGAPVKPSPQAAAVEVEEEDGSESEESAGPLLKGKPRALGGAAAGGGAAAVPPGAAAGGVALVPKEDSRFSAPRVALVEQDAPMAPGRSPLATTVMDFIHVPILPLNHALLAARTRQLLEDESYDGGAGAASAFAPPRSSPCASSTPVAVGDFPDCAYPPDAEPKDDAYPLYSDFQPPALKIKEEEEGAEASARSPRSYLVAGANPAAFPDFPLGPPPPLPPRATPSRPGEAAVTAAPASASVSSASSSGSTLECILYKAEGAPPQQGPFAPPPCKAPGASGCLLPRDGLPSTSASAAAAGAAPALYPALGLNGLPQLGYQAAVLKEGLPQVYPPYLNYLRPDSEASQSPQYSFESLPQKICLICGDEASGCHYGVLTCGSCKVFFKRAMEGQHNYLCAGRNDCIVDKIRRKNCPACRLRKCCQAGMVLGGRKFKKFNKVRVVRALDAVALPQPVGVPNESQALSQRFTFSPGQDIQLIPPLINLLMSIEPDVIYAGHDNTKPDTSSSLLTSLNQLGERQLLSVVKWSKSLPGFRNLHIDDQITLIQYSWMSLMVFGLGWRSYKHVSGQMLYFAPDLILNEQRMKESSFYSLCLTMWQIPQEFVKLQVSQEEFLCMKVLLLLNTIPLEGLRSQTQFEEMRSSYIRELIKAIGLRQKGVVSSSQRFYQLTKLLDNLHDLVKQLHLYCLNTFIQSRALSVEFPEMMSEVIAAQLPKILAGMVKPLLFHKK
How it was run: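 Cells are plated, rested 6 hr, then dosed with test compound in DMSO and challenged with 1 nM promegestone. After 16 hr incubation, substrate loading for 2 h at room temperature precedes fluorescence reading; viability is measured in the same wells.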

[10] = TOX21_PR_BLA_Followup_Agonist_viability: Viability Assessment in the Tox21 HEK293 Progesterone Receptor (PR) Agonism Beta-lactamase Follow-Up Assay (AID 2283935);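 also: signal loss means lower viability so actives are cytotoxic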
How it was run: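 Cells were plated in medium with 2% charcoal-stripped FBS and rested 6 hr. Compounds in DMSO were then added for 16 hr at 37C, followed by the FRET substrate step and CellTiter-Glo luminescence after 30 min.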

[11] = TOX21_PR_BLA_Followup_Antagonist_viability: Viability Assessment in the Tox21 HEK293 Progesterone Receptor (PR) Antagonism Beta-lactamase Follow-Up Assay (AID 2283936);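 also: cells exposed to compound with R5020 agonist for 16 h; hits lower the luminescence signal meaning cytotoxicity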
How it was run: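 PR-UAS-bla HEK293T cells in medium with 2% charcoal-stripped FBS were treated with compounds plus R5020 for 16 hr at 37C. After the beta-lactamase read, CellTiter-Glo was added to the same wells and luminescence read after 30 min at room temperature.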

PGR (gene 5241) [12] = target: PGR (gene 5241) (UniProt P06401); test: TOX21_PR_LUC_Followup_Antagonist: Tox21 HEK293 Progesterone Receptor (PR) Antagonism Luciferase Follow-Up Assay (AID 2283938);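 also: curve fitted upward as signal gain over DMSO baseline despite antagonist label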
How it was run: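 Luminescence from ONE-Glo was measured 30 min after reagent addition, following 16 h exposure of HEK293-PR-A-luc cells (3,000/well, plated 5 h earlier) to DMSO-dissolved compounds at 37C; DMSO served as baseline.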

[13] = TOX21_PR_LUC_Followup_Antagonist_viability: Viability Assessment in the Tox21 HEK293 Progesterone Receptor (PR) Antagonism Luciferase Follow-Up Assay (AID 2283940)
How it was run: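 HEK293-PR-A-luc, 3,000 cells/well; 5 h at 37C/0% CO2; compound pin transfer; 16 h incubation; CellTiter-Glo ATP luminescence, signal loss = cytotoxicity.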

[14] = TOX21_PR_LUC_Followup_Agonist_viability: Viability Assessment in the Tox21 HEK293 Progesterone Receptor (PR) Agonism Luciferase Follow-Up Assay (AID 2283941);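 also: loss of signal means cytotoxicity so actives lower viability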
How it was run: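 Multiplexed viability endpoint of the PR agonist luciferase follow-up: HEK293-PR-A-luc cells treated 16 h at 37C, with viability scored as decrease in CellTiter-Glo ATP signal.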

[15] = TOX21_TR_RXR_BLA_Agonist_Followup_viability: Viability Assessment in the Tox21 Thyroid Hormone Receptor beta Retinoid X Receptor alpha (RXRa) Agonism Beta-lactamase (BLA) Follow-Up Assay (AID 2283970)
How it was run: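 Viability counter-screen run alongside the RXRa bla follow-up: HEK293T reporter cells were treated for 16h at 37C in stripped-serum medium, then ATP was quantified by luciferase-coupled CellTiter-Glo. Decreased signal relative to DMSO marked cytotoxicity.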

[16] = test system: Brachyury (BRA) Protein Expression, Deisenroth Lab, TBXT (gene 6862); test: CCTE_Deisenroth_DEVTOX-GLR_legacy_Bra: (Legacy) CCTE's DevTox GLR-Endo Assay Evaluation of Brachyury (BRA) Protein Expression, Deisenroth Lab (AID 2284329; active = hit-call score of the fitted dose curve at least 0.9, where 1 is the maximum; inactive = score below 0.9)
How it was run: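 High-content imaging of fixed RUES2-GLR cells after a 48-hour differentiation with two compound exposures yields percent cells whose Bra signal exceeds pluripotent control median by 5x BMAD; values are baseline-corrected to DMSO.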

[17] = test system: SRY-box transcription factor 2 (SOX2) Protein Expression, Deisenroth Lab, SOX2 (gene 6657); test: CCTE_Deisenroth_DEVTOX-GLR_legacy_Sox2: (Legacy) CCTE's DevTox GLR-Endo Assay Evaluation of SRY-box transcription factor 2 (SOX2) Protein Expression, Deisenroth Lab (AID 2284346; active = hit-call score of the fitted dose curve at least 0.9, where 1 is the maximum; inactive = score below 0.9)
How it was run: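 Two exposures, 24 h apart, during 48 h defined-media differentiation of seeded RUES2-GLR cells; nuclei-stained cells imaged. Sox2 positivity called at 5x BMAD above endoderm control median, DMSO median subtracted.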

[18] = test system: SRY-box transcription factor 2 (SOX2) Protein Expression, Deisenroth Lab, SOX2 (gene 6657); test: CCTE_Deisenroth_DEVTOX-GLR_Endo_SOX2: CCTE's DevTox GLR-Endo Assay Evaluation of SRY-box transcription factor 2 (SOX2) Protein Expression, Deisenroth Lab (AID 2284412)
How it was run: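 Endpoint is percent SOX2-positive cells (SOX2+ count/total cells) minus 0.2% DMSO control, from high-content imaging of fixed, nuclear-stained RUES2-GLR cells. Dosing twice at 24 h intervals over 48 h differentiation, 1 nM–200 uM in 10 points.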

[19] = test system: Brachyury (BRA) Protein Expression, TBXT (gene 6862); test: CCTE_Deisenroth_DEVTOX-GLR_Endo_BRA: CCTE's DevTox GLR-Endo Assay Evaluation of Brachyury (BRA) Protein Expression, Deisenroth Lab (AID 2284417; active = hit-call score of the fitted dose curve at least 0.9, where 1 is the maximum; inactive = score below 0.9)
How it was run: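 RUES2-GLR pluripotent cells differentiated 48 h with two chemical exposures 24 h apart, 10-point range 1 nM - 200 uM. Percentage of BRA+ cells per total count by high-content imaging, minus 0.2% DMSO control.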

[20] = CCTE_Deisenroth_DEVTOX-GLR_Endo_CellCount: Viability Assessment in CCTE's DevTox GLR-Endo Assay, Deisenroth Lab (AID 2284420; active = hit-call score of the fitted dose curve at least 0.9, where 1 is the maximum; inactive = score below 0.9)
How it was run: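 Percent change in nuclear-stain cell counts versus 0.2% DMSO, from high-content imaging over 5 fields per well. Over a 48 h endoderm differentiation, RUES2-GLR cells received two doses 24 h apart across a 1 nM–200 uM series, with n=4.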

[21] = test system: SRY-box transcription factor 17 (SOX17) Protein Expression, Deisenroth Lab, SOX17 (gene 64321); test: CCTE_Deisenroth_DEVTOX-GLR_Pluri_SOX17: CCTE's DevTox GLR-Pluri Assay Evaluation of SRY-box transcription factor 17 (SOX17) Protein Expression, Deisenroth Lab (AID 2284427)
How it was run: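 The endpoint is SOX17+ cells as a fraction of cell count, corrected for the 0.2% DMSO control and obtained by high-content fluorescence imaging of fixed cells. Cells were RUES2-GLR under a 48-hour endoderm differentiation, dosed twice at 24-hour intervals over 1 nM–200 uM.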

Measured: AC50

CN1CC(O)c2cc(N=NC(N)=O)c(O)cc21 (centres undefined)
inactive: [1] | [2] | [3] | [4] | [5] | [6]

CCOC(=O)C1=C(C)NC(C)=C(C(=O)OC)C1c1cccc([N+](=O)[O-])c1 (centres undefined)
inactive: [1] | [2] | [3] | [4] | [7] | [8] | [10] | [11] | [13] | [14]
active: PGR (gene 5241) [9] 14.9 µM | PGR (gene 5241) [12] 11.2 µM

O=C(CCBr)N1CCN(C(=O)CCBr)CC1
inactive: [1] | [2] | [3] | [4] | [5] | [6] | [8]

CCOC(=O)Cn1cccc1-c1nc(-c2ccc(OC)cc2)c(-c2ccc(OC)cc2)s1
inactive: [1] | [2] | [3] | [5] | [6] | [8]
active: [4] 40.9 µM

CCn1cc(C(=O)O)c(=O)c2cnc(N3CCCC3)nc21
inactive: [1] | [2] | [3] | [4] | [5] | [6]

CCN(CC)CCOC(=O)c1cccnc1
inactive: [1] | [2] | [3] | [4] | [5] | [6]

O=C(O)c1cccc(C(=O)O)c1C(=O)O
inactive: [1] | [2] | [3] | [4] | [5] | [6] | [8]

NC[C@@H]1CC[C@@H](N)[C@@H](O[C@H]2[C@H](O)[C@@H](O[C@H]3O[C@H](CO)[C@@H](O)[C@H](N)[C@H]3O)[C@H](N)C[C@@H]2N)O1
inactive: [1] | [2] | [3] | [4] | [5] | [6] | [8]

CC1=C(/C=C/C(C)=C/C=C/C(C)=C\C(=O)O)C(C)(C)CCC1
inactive: [1] | [2] | [5] | [6] | [8] | [15]
active: [3] 42.9 µM | [4] 87.3 µM | [16] 100 µM | [17] 41.3 µM | [18] 69.5 µM | [19] 28 µM | [20] 10.7 µM | [21] 20.2 µM

NCCS(=O)(=O)O
inactive: [1] | [2] | [3] | [4] | [5] | [6] | [8]
